Experimental data: PubChem BioAssay AID588342 (National Center for Advancing Translational Sciences (NCATS), 2011)
Out of some 360,000 compounds screened, about 25,000 (6.9%) were called active. Entries that show only a call come without a potency. Roughly 9% stayed inconclusive and do not appear here. The call rests on the fitted dose curve; in most records, active means well fitted inhibition curve with a large enough effect; inconclusive means small, poorly fitted or top-dose-only effect; inactive means flat fitted curve, though single readings scatter. The sample as a whole holds a higher share of actives than the screen did.

target: Luciferin 4-monooxygenase (Photinus pyralis) (UniProt P08659); assay: qHTS profiling assay for firefly luciferase inhibitor/activator using purifed enzyme and Km concentrations of substrates (counterscreen for miR-21 project); conditions: purified FLuc, luminescence inhibition; series mostly up to 57.5 µM; further: nearly all actives have a fitted effect of over 55% in size
Procedure, shortened: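 Purified P. pyralis luciferase (10nM final) with 10uM D-luciferin and 10uM ATP (Km levels) in 50mM Tris acetate pH 7.5, 10mM Mg acetate, 0.01% Tween-20, 0.05% BSA; qHTS 6-point titration, ~60 µM downward; luminescence read.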
Potency means the concentration at half of the fitted maximal effect.

Chain of Luciferin 4-monooxygenase (Photinus pyralis) (P08659 whole entry, looked up): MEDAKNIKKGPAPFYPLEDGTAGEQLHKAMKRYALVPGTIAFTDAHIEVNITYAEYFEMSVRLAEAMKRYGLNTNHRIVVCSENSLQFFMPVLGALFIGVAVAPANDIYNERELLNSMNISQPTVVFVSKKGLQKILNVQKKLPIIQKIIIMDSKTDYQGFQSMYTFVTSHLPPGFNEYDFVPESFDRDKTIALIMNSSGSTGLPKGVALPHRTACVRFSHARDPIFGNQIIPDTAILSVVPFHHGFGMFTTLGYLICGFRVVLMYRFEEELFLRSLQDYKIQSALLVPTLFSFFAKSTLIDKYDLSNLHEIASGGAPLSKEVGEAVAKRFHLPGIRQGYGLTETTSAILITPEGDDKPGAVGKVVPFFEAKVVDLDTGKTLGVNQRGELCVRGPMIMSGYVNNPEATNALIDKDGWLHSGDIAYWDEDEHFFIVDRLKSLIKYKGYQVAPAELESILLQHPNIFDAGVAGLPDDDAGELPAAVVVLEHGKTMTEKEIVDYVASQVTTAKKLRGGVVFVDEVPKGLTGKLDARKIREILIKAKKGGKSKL

Structure (SMILES)	Potency
COc1cccc(/C=C2/SC(=S)N(CC(=O)NC3C=CS(=O)(=O)C3)C2=O)c1 (stereo not drawn)	6.75 µM (active)
COc1ccc2ccn(C)c2c1	inactive
O=C(/C=C/c1cccc([N+](=O)[O-])c1)OCC(=O)N1CCOCC1	inactive
O=C(c1cnn(-c2ccc(Cl)cc2)c1)c1ccccc1O	2.13 µM (active)
COc1ccc2c(c1)c(N1CCCC1=O)c(C(=O)Nc1ccc(OC)c(Cl)c1)n2C	inactive
Cc1nn(C(=O)c2c(F)cccc2F)c(C)c1S(=O)(=O)N1CCOCC1	inactive
Brc1cccc(-c2nnn3c2nc(NC2CCCCC2)c2ccccc23)c1	inactive
CCOC(=O)CC1(NC(=O)c2cc(COc3cncc(Cl)c3)on2)CCCCC1	inactive
CCOc1ccc(-c2nnn(CC(=O)N3CCN(c4ccc(F)cc4)CC3)n2)cc1OCC	inactive
Nc1ccc(-c2nnc(-c3ccccc3)o2)cc1	19 µM (active)
O=C1NC(c2ccncc2)Nc2sc3c(c21)CCCC3 (stereo not drawn)	21.3 µM (active)
Cc1ccc(S(=O)(=O)N2CCCCC2)cc1NC(=O)c1cccnc1	inactive
Cc1c(CNC(C)c2ccccc2)c(C(=O)O)c(C)n1Cc1c(F)cccc1Cl (stereo not drawn)	inactive
CC(C)C(NC(=O)c1ccc(Cl)cc1)C(=O)O (stereo not drawn)	inactive
CCSc1nsc(NC(=O)Nc2cccc(C(C)=O)c2)n1	19 µM (active)
CCOc1ccc(OCC)c(NC(=O)c2cc(C)nc3c2c(C)nn3-c2cccc(Cl)c2C)c1	inactive
Cc1cc(=O)oc2cc(NC(=O)C(C)Oc3ccccc3)ccc12 (stereo not drawn)	inactive
COc1cc(OC)c(C2C=C(C(=O)O)Nc3ncnn32)cc1OC (stereo not drawn)	inactive
CCOc1ccc(C(=O)c2cn(Cc3ccc(F)cc3)c3ccc(F)cc3c2=O)cc1	inactive
CCOC(=O)CCc1c(C)c2ccc(OCc3nn[nH]n3)c(C)c2oc1=O	15.1 µM (active)
O=C(c1ccc(Oc2ccc(Cl)cc2)c([N+](=O)[O-])c1)N1CCCC1	inactive
CCOc1ccc(NC(=O)C2CCN(S(=O)(=O)c3cc(-c4noc(C)n4)ccc3C)CC2)cc1	inactive
CCOC(=O)c1c(-c2ccc(C)cc2)csc1/N=C(\C)C1=C(O)c2ccccc2C1=O	2.69 µM (active)

Structure (SMILES)	Potency
Cc1nccn1CC(=O)N/N=C/c1ccc(O)c(O)c1	inactive
CC(C)CN(C(=O)CSc1ncnc2sccc12)C1CCS(=O)(=O)C1 (stereo not drawn)	inactive
Cc1ccc(F)cc1NC(=O)c1ccc2c(c1)OCO2	inactive
COc1ccc2nc(Nc3nc(-c4ccncc4)cs3)sc2c1	1.51 µM (active)
CCOC(=O)c1c(C)[nH]c(C)c1S(=O)(=O)NCC(=O)NCc1cccc(C)c1	inactive
CC(=O)Nc1ccccc1Sc1ccc2c3c(cccc13)C(=O)N(c1ccc(C)cc1)C2=O	inactive
CC(C)(c1ccccc1)c1ccc(OCCN2CCCC2)cc1	inactive
Cc1cc(C(=O)COc2ccc(Br)cc2F)c(C)n1C1CC1	13.5 µM (active)
COc1ccc(S(=O)(=O)N2CCN(CC(=O)NCC3(N4CCOCC4)CCCCC3)CC2)cc1	inactive
CCC(=O)c1cc2c(cc1NC(=O)c1cccs1)OCCO2	inactive
CCOc1ccccc1CNC(=O)C1CCCN(S(=O)(=O)c2ccc3c(ccn3C)c2)C1 (stereo not drawn)	inactive
O=C(CCS(=O)(=O)c1cc(Br)cc2c1N(C(=O)C1CC1)CC2)Nc1ccc(Br)cc1F	inactive
O=C(COC(=O)c1n[nH]c2ccccc12)NCc1ccccc1	inactive
Cc1cccc(-n2cnc(C(=O)Nc3cccnc3)c2)n1	10.7 µM (active)
COc1cc(/C=N/NC(=O)CCc2n[nH]c(=O)[nH]c2=O)ccc1O	inactive
Cn1cccc1/C=N/NC(=O)c1ccc(OC(F)(F)C(F)F)cc1	12 µM (active)
Cn1c(CNc2nc(-c3ccccc3)cs2)nnc1SCC(=O)c1ccccc1	inactive
COc1ccc(S(=O)(=O)n2cnc3ccccc32)c(C)c1	inactive
CC1=C(C(=O)OCc2ccccc2)C(c2ccc(C(F)(F)F)cc2)NC(=O)N1CCCCCC(=O)O (stereo not drawn)	inactive
CC(C)C12CN3CC(C(C)C)(CN(C1)C3c1ccc(OCc3ccccc3)cc1)C2=O (stereo not drawn)	inactive
COC(=O)c1c(NC(=O)C(=O)N2CCCCC2)sc2c1CC(C)(C)OC2	inactive
Cc1ccc(OCC(=O)Nc2ccc(OCc3cc(=O)n4c(C)csc4n3)cc2)cc1C	inactive
COc1ccc(N2CCN(S(=O)(=O)c3ccc(-c4coc(C)n4)cc3)CC2)cc1	inactive

Structure (SMILES)	Potency
O=C(COc1ccccc1)Nc1nonc1NC(=O)COc1ccccc1	7.57 µM (active)
O=C(Nc1ccon1)c1nc[nH]c1C(=O)NCc1ccccc1	inactive
Cc1ccc(C)c(N2CCN(c3ccc4cc(S(=O)(=O)N5CCC(C)CC5)ccc4n3)CC2)c1	inactive
CCN(C(=O)COc1cccnc1[N+](=O)[O-])C1CCS(=O)(=O)C1 (stereo not drawn)	inactive
O=C(NCc1cccc(CNC(=O)Nc2cccc(O)c2)c1)Nc1cccc(O)c1	inactive
O=C(NCc1ccc(Cl)c(Cl)c1)c1cccnc1	inactive
COc1cc(/C=N/NC(=S)Nc2cccnc2)cc(OC)c1O	10.7 µM (active)
CC(=O)N/C(=C\c1ccc(F)cc1)C(=O)NC(Cc1ccccc1)C(=O)O (stereo not drawn)	inactive
CCOC(=O)c1c(C)[nH]c(C)c1S(=O)(=O)N1CCC(C(=O)Nc2ccc(C)c(Cl)c2)CC1	inactive
CCSc1nnc2c(n1)OC(c1ccc(OCC(=O)O)cc1)Nc1ccccc1-2 (stereo not drawn)	inactive
CCOC(=O)c1ccccc1NC(=O)c1nn(-c2ccc(OC)c(Cl)c2)c(=O)c2c1c1ccccc1n2C	inactive
O=C(CN1CCSCC1)N/N=C/c1ccc(Cl)cc1	inactive
COc1ccc(NC(=O)C(=O)NCc2ccco2)cc1	inactive
Cc1cccc(C)c1OC(=O)CSc1nnc(-c2ccccc2)o1	inactive
Cc1nn(Cc2ccccc2)c(C)c1C(=O)N1CCN(CC(=O)Nc2ccccc2Cl)CC1	inactive
Cc1ccc2[nH]c3c(=O)n(CC(=O)NC(C)C)ncc3c2c1	inactive
CC(C)(C)NC(=O)CSc1nc(-c2ccc(F)cc2)cc(C(F)(F)F)n1	inactive
COc1ccc2nc(SCc3ccccc3)nc(C)c2c1	2.69 µM (active)
Cc1ccc(-c2cn3c(n2)sc2cc(C(=O)NCCCc4ccccc4)ccc23)cc1	inactive
CCOc1ccc(N(CC)C(=O)c2cc3c(=O)oc4ccccc4c3s2)cc1	inactive
CCCn1c2ccccc2c2cnn(CC(=O)NCCCOC(C)C)c(=O)c21	inactive
COC(=O)CNC(=O)c1cc(-c2ccncc2)nc2ccccc12	inactive
